# Screening data deposited in PubChem BioAssay by Broad Institute.
# EZH2 inh – EZH2/PRC2 methyltransferase inhibitors, primary screen, biochemical, DELFIA time-resolved fluorescence, single point; Histone-lysine N-methyltransferase EZH2 (Homo sapiens), Q15910; PRC2 H3K27 methylation, DELFIA TRF, 1 h; inhibition, % at 12.5 µM; 57,000 tested, 0.35% active;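 active = mean inhibition of replicates at least 50% and every single replicate also reaching 50%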;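 also: dimethyl H3K27 on biotinylated H3 21-44 peptide detected by antibody; plate controls were median neutral control wells for no effect and median positive control wells for full effect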
# Target sequence (Q15910 whole entry, looked up): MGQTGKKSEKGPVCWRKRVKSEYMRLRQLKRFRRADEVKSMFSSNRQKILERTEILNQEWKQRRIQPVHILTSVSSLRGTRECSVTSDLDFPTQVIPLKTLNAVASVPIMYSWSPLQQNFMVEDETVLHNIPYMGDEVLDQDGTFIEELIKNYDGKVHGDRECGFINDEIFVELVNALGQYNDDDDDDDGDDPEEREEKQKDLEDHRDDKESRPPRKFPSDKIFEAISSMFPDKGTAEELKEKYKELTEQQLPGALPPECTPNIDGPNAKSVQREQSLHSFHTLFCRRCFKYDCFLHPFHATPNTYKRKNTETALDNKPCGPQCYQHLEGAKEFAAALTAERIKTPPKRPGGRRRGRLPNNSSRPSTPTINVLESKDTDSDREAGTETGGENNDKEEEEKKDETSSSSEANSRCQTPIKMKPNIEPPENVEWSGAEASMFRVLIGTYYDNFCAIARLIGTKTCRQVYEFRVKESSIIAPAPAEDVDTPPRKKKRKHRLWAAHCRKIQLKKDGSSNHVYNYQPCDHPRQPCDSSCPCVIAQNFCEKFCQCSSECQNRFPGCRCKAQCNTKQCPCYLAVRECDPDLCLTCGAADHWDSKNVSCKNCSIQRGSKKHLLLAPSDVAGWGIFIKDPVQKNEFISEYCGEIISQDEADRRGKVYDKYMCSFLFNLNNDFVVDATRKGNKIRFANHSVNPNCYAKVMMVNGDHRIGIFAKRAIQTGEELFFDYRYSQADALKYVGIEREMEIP
# Numbers without * were called inactive. Many of the other results were omitted from the sample, so hits are more common in it than they were.
SMILES,EZH2 inh
O=C1CC(c2ccc(O)cc2)Oc2cc(O[C@@H]3O[C@H](CO)[C@@H](O)[C@H](O)[C@H]3O)cc(O)c21 (stereo partly specified),-2.1
CC(=O)N1CCc2nc(SCC(=O)Nc3cccc(C#N)c3)c(C#N)c(C(F)(F)F)c2C1,9.0
CC1C(=O)C23CC(O)C4C(C)(C(=O)OC5OC(CO)C(O)C(O)C5O)CCCC4(C)C2(O)CCC1C3 (stereo unspecified),0.0
COc1ccc(S(=O)(=O)N(C)CC(=O)Nc2ccc(Br)cc2F)cc1OC,-6.3
CCCOc1ccc2oc(=O)c3c(c2c1)CCCN3C(=O)CN(C)c1ccc(C)cc1,-15.0
COc1ccc(NC(=O)CSc2cc(C)c3cccc(C)c3n2)cc1,17.6
CS(=O)(=O)N(CC(=O)Nc1c(F)cccc1F)c1cccc(Br)c1,6.2
O=c1occ(CO)c(O)c1CN1CCc2ccccc2C1,2.9
COc1ccccc1NC(=O)c1cc2ccccc2c(C=Nc2ccc(NC(C)=O)cc2)c1O,1.2
Cc1ccccc1-c1nnc(SCC(=O)Nc2ccc(F)c(Cl)c2)n1C,12.3
O=C(CCCN1C(=O)c2ccccc2C1=O)Nc1ccccc1Cl,7.8
COc1ccccc1N1CCN(CC(=O)Nc2ccc([N+](=O)[O-])cc2C(=O)Nc2ccccc2F)CC1,-13.2
O=C(CC1(O)C(=O)N(CCc2ccccc2)c2ccc(Br)cc21)c1ccncc1 (stereo unspecified),0.8
Cc1cccc(CN2CCC(CNC(=O)c3cc4cc5ccc(C)cc5nc4o3)CC2)c1,-17.4
COc1ccc(C(=O)CCC(=O)Nc2ccc(C(=O)O)cc2)c(OC)c1,-6.5
CC(=O)c1ccc(NC(=O)CN(C)S(=O)(=O)c2ccc(C)cc2)cc1,-5.9
C=C1CCC2C(C)(CO)CCCC2(C)C1CC/C(C)=C/C(=O)O (stereo unspecified),13.5
Cc1ccc([N+](=O)[O-])c(OCCCSc2ncccn2)c1,15.9
O=c1c(O[C@@H]2O[C@H](CO)[C@H](O)[C@H](O)[C@H]2O)c(-c2ccc(O)cc2)oc2cc(O)cc(O)c12,5.2
Cc1ccc(N(C(C)C(=O)Nc2ccc(I)cc2C)S(C)(=O)=O)cc1C (stereo unspecified),0.2
COC(=O)c1ccccc1NC(=O)CSc1nnc(-c2ccco2)n1-c1ccccc1,16.8
CC(C)CC(=O)c1c(O)cc(O)cc1OC1OC(COC(=O)c2cc(O)c(O)c(O)c2)C(O)C(O)C1O (stereo unspecified),93.9*
C[C@@H]1CN([C@@H](C)CO)C(=O)c2cc(C#Cc3ccncc3)cnc2O[C@@H]1CN(C)CC1CCOCC1,13.5
CC1CCN(CC(=O)Nc2sc3c(c2C(=O)Nc2ccccc2)CCCC3)CC1,15.6
O=C(OCC1OC(Oc2ccc(O)cc2COC(=O)C2(O)C(O)CCC(=O)C2O)C(O)C(O)C1O)c1ccccc1 (stereo unspecified),22.1
SMILES,EZH2 inh
COc1cc(C(=O)Nc2cc(-c3nc4ncccc4o3)ccc2C)ccc1OCc1ccc(Cl)cc1,3.1
C[C@H]1CN([C@@H](C)CO)C(=O)c2cc(C#Cc3ccccc3)cnc2O[C@@H]1CN(C)CC1CCOCC1,-12.3
O=c1cc(O)cc(/C=C/c2ccc(O)c(O)c2)o1,86.9*
C=CCOc1ccccc1/C=N/NC(=O)CCCCC(=O)NO,14.1
O=C(NO)c1ccc(C(=O)N/N=C/c2cccc(O)c2O)cc1,75.6*
COc1cc(O)c2c(=O)c(OC3OC(CO[C@@H]4O[C@@H](C)[C@H](O)[C@@H](O[C@@H]5O[C@@H](C)[C@H](O)[C@@H](O)[C@H]5O)[C@H]4O)C(O)C(O)C3O)c(-c3ccc(O)cc3)oc2c1 (stereo partly specified),8.0
O=c1c(-c2ccc(O)cc2)coc2cc(OC3OC(CO)C(O)C(O)C3O)cc(O)c12 (stereo unspecified),8.5
Cc1ccc(S(=O)(=O)NC(C)C(=O)Nc2ccc(Oc3ccccc3)cc2)cc1 (stereo unspecified),18.5
Cc1ccccc1/C=N/NC(=O)CCCCC(=O)NO,16.1
Cc1ccc(C)c(OCCCCSc2ncccn2)c1Cl,55.6*
CCN(CC(=O)Nc1cccc(C(C)=O)c1)S(=O)(=O)c1ccc(F)cc1,5.3
O=C1C[C@@H](c2ccc(O)c(O)c2)Oc2cc(O[C@@H]3O[C@H](CO)[C@@H](O)[C@H](O)[C@H]3O)cc(O)c21,5.2
Cc1cc(Cl)cc(Br)c1OCCCSc1ncccn1,62.2*
[N-]=[N+]=Nc1cccc(C(=O)N2CCC3(CC2)C(=O)NCN3c2ccccc2)c1,5.3
Cc1cc(Cl)ccc1NC(=O)CN(c1ccc(Cl)cc1)S(C)(=O)=O,-15.2
CSc1nc(N2CCCCC2)c2c(c1C#N)CCCC2,62.6*
CC(C(=O)Nc1ccc(F)c(F)c1)N(c1ccc(Cl)cc1)S(C)(=O)=O (stereo unspecified),5.5
CCc1c(C)c(C#N)c2[nH]c3ccccc3n2c1=O,-25.5
CCOC(=O)c1c(NC(=O)CSc2nc3ccccc3c(=O)[nH]2)sc2c1CCCC2,75.6*
O=c1c(O[C@@H]2OC[C@H](O)[C@H](O)[C@H]2O)c(-c2ccc(O)cc2)oc2cc(O)cc(O)c12,99.7*
Cc1noc2ncnc(SCc3ccc(Cl)cc3)c12,-14.9
Cc1cc(C)nc(NS(=O)(=O)c2ccc(Nc3nc(-c4ccc(F)cc4)cs3)cc2)n1,58.2*
O=C(NO)c1ccc(C(=O)N/N=C/c2ccc(O)cc2)cc1,3.8
COC(=O)c1ccccc1NC(=O)Cn1c(C)ccc1C,-8.0
Cc1cc(C)nc(NS(=O)(=O)c2ccc(NC(=O)c3ccc(-c4ccccc4)cc3)cc2)n1,55.7*
SMILES,EZH2 inh
Cc1cc(N)n(-c2ccc(Oc3ccccc3)cc2S(=O)(=O)O)n1,10.1
COC(=O)COc1cccc(NC(=O)c2ccccc2Cl)c1,-31.7
Cc1cc2oc(C(=O)Nc3nnc(SCc4ccccc4)s3)c(C)c2cc1C,6.1
COc1ccc([Si](C)(C)[C@@H]2[C@@H](CCn3cc([C@H](O)c4ccccc4)nn3)O[C@]3(C(=O)N(c4ccccc4)c4ccccc43)[C@H]2C)cc1,11.2
Cc1cc(=O)oc2c(O)c(O)ccc12,-3.3
CC1(C)CC(=O)C2=C(C1)Nc1ccccc1N(C(=O)Cc1ccccc1)C2c1ccc(-c2ccccc2[N+](=O)[O-])o1 (stereo unspecified),-1.7
C/C(=C\C(=O)O)CCC1C(C)(O)CCC2C(C)(CO)CCCC12C (stereo unspecified),65.4*
CCOC(=O)c1c(NC(=O)CSc2nc3c(cc2C#N)CCCC3)sc2c1CCCC2,1.6
O=C(Nc1ccc(S(=O)(=O)Nc2ncccn2)cc1)c1ccc(-c2ccccc2)cc1,28.1
Cc1ccc(NC(=O)CCC(=O)c2ccc(Oc3ccccc3)cc2)cc1,52.3*
COc1ccc(C(=O)Cn2c3ccccc3n3nc(-c4cccs4)nc23)cc1OC,-8.5
Cc1cc(-c2ccc(N=Nc3cc(S(=O)(=O)O)c4ccccc4c3N)c(C)c2)ccc1N=Nc1cc(S(=O)(=O)O)c2ccccc2c1N,99.3*
CC(C)(C)c1ccc(OCC(=O)Nc2ccc(C(=O)Nc3ccccc3C(=O)O)cc2)cc1,63.7*
COc1ccc(OCC(=O)Nc2ccccc2C(=O)Nc2ccccc2)cc1,-6.1
Cc1sc2ncnc(SCC(=O)c3ccc4ccccc4c3)c2c1C,-7.4
Cn1c(SCC(=O)Nc2ccc(Br)cc2)nnc1-c1ccccn1,-16.9
C/C(=C/C(=O)O)CCC1C(C)CCC2C(C)(C=O)C(O)CCC12C (stereo unspecified),15.1
CCOC(=O)c1c(NC(=O)c2ccccc2N(C)S(C)(=O)=O)sc2c1CCCC2,3.8
